{
  "source": "PubChem BioAssay AID1259389",
  "about": "(Center for Chemical Genomics, University of Michigan, 2018)",
  "note": "The whole screen tested about 100,000 compounds, of which about 620 (0.62%) were called active. How the source made its calls: active means z-score of 3 or more in at least 2 runs; inactive means the rest. What follows is part of a selection rich in actives, with near analogues and random picks from the rest.",
  "data": [
    {"assay": "TAR RNA-Tat peptide displacers, HIV-1, primary screen, biochemical, FRET, FAM/TAMRA-labeled Tat (AID 1259389)", "conditions": "HIV-1 TAR RNA, Tat peptide displacement FRET; active compounds read high", "values": [
      {"smiles": "Cc1nn2c3cc(N4CCNCC4)ccc3nc2c2ccccc12", "z-score": "3.84 (active)"},
      {"smiles": "CCC1c2cccn2-c2ccccc2CN1C(=O)Nc1ccc(F)c(Cl)c1", "note": "(stereo not given)", "z-score": "1.12 (inactive)"},
      {"smiles": "CC(=O)N[C@H]1CN2CC[C@H](O)[C@@H]2[C@@H](O)[C@@H]1O", "z-score": "0.34 (inactive)"},
      {"smiles": "CN1CC=C(c2noc(CCC(=O)Nc3ccc(Cl)cn3)n2)CC1", "z-score": "1.39 (inactive)"},
      {"smiles": "C=CCOc1ccc(C2SCC(=O)Nc3n[nH]c(C)c32)cc1", "note": "(stereo not given)", "z-score": "1.1 (inactive)"},
      {"smiles": "CC(C)(C)[C@]1(O)C[C@@H]2OC(=O)C[C@@]23C(=O)O[C@@H]2OC(=O)[C@H](O)[C@]213", "z-score": "2.75 (inactive)"},
      {"smiles": "C#CCOc1ccc(C2SCC(=O)Nc3n[nH]c(C)c32)cc1OC", "note": "(stereo not given)", "z-score": "1.62 (inactive)"},
      {"smiles": "O=C(O)C1CSC(c2cccnc2)N1", "note": "(stereo not given)", "z-score": "3.48 (active)"},
      {"smiles": "c1ccc2sc(N3CCNCC3)nc2c1", "z-score": "-0.36 (inactive)"},
      {"smiles": "CCC(CC)n1[nH]c(=O)c2c1NC(=O)CSC2c1ccc(Br)cc1", "note": "(stereo not given)", "z-score": "0.25 (inactive)"}
    ]}
  ]
}
